Results from PubChem BioAssay (EPA / NIEHS).
Active and inactive are the calls of the source. Rule for the calls: active = hit-call score of the fitted dose curve at least 0.9, where 1 is the maximum; inactive = score below 0.9.

Columns and labels:
[1] = read-out: TIMP metallopeptidase inhibitor 2 (TIMP2), TIMP2 (gene 7077); experiment: BSK_KF3CT_TIMP2: BioMAP Diversity Plus: KF3CT Assay for TIMP metallopeptidase inhibitor 2 (TIMP2) Biomarker Activity (AID 2283071); details: primary human keratinocytes with fibroblasts; actives raise or lower the signal
How it was run: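 Keratinocyte–fibroblast co-culture, 24 h exposure; TIMP-2 ELISA, DMSO-normalised bidirectional fit. Parallel SRB (0.1%, TCA-fixed, 560 nm) total-protein staining gauges cytotoxicity.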

[2] = read-out: Transforming growth factor beta 1 (TGFb1), TGFB1 (gene 7040); experiment: BSK_KF3CT_TGFb1: BioMAP Diversity Plus: KF3CT Assay for Transforming growth factor beta 1 (TGFb1) Biomarker Activity (AID 2283072); details: primary human keratinocytes with fibroblasts; actives raise or lower the signal
How it was run: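 Signal changes in either direction, relative to DMSO, define activity here. TGF-b1 is read by ELISA from a human keratinocyte-fibroblast co-culture 24 h post-dose.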

[3] = read-out: C-C motif chemokine 2 (Homo sapiens) (UniProt P13500); experiment: BSK_KF3CT_MCP1: BioMAP Diversity Plus: KF3CT Assay for Monocyte Chemoattractant Protein 1 (MCP1/CCL2) Biomarker Activity (AID 2283073); details: primary human keratinocytes with fibroblasts; actives raise or lower the signal
How it was run: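 ELISA readout of MCP-1 after 24 h chemical dosing of a human skin primary co-culture of keratinocytes and foreskin fibroblasts. Activity was fitted in both directions against DMSO.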

[4] = read-out: Matrix Metallopeptidase 9 (MMP9), MMP9 (gene 4318); experiment: BSK_KF3CT_MMP9: BioMAP Diversity Plus: KF3CT Assay for Matrix Metallopeptidase 9 (MMP9) Biomarker Activity (AID 2283074); details: primary human keratinocytes with fibroblasts; actives raise or lower the signal
How it was run: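 Human keratinocyte/foreskin fibroblast co-culture; compound added; 24 h; MMP-9 by ELISA; bidirectional fit vs DMSO baseline.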

[5] = read-out: urokinase plasminogen activator (uPA), PLAU (gene 5328); experiment: BSK_KF3CT_uPA: BioMAP Diversity Plus: KF3CT Assay for urokinase plasminogen activator (uPA) Biomarker Activity (AID 2283075); details: primary human keratinocytes with fibroblasts; actives raise or lower the signal
How it was run: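 ELISA readout of uPA, analyzed for signal gain or loss relative to DMSO, from a human primary keratinocyte–foreskin fibroblast co-culture measured 24 h after chemical treatment.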

CD40, CD40 (gene 958) [6] = experiment: BSK_LPS_CD40: BioMAP Diversity Plus: LPS Assay for CD40 Biomarker Activity (AID 2283076); details: primary human HUVEC with PBMC; actives raise or lower the signal
How it was run: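 Cells were dosed, incubated 24 h, then assayed for CD40 by ELISA. Gain or loss of signal was analysed relative to DMSO controls. The culture paired human umbilical vein endothelium with peripheral blood mononuclear cells.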

[7] = read-out: E-selectin (Homo sapiens) (UniProt P16581); experiment: BSK_LPS_Eselectin: BioMAP Diversity Plus: LPS Assay for Eselectin Biomarker Activity (AID 2283077); details: primary human HUVEC with PBMC; actives raise or lower the signal
How it was run: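 Primary human vascular co-culture (endothelium plus PBMC) was dosed with chemical, then E-selectin quantified by ELISA at 24 h. Endpoint values derive from bidirectional curve fitting relative to DMSO.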

[8] = read-out: Interleukin-8 (IL8), CXCL8 (gene 3576); experiment: BSK_LPS_IL8: BioMAP Diversity Plus: LPS Assay for Interleukin-8 (IL8) Biomarker Activity (AID 2283078); details: primary human HUVEC with PBMC; actives raise or lower the signal
How it was run: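 Readout is IL-8 by ELISA, taken 24 h after compounds were added to LPS-stimulated endothelial/PBMC co-cultures. Both increases and decreases relative to DMSO control were scored through bidirectional fitting.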

[9] = BSK_LPS_SRB: Viability Assessment in the BioMAP Diversity Plus: LPS Assay (AID 2283079); details: primary human HUVEC with PBMC;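 note: total protein by sulforhodamine B absorbance as a cytotoxicity measure; measured one day after compound addition; fitted in both directions against DMSO so loss or gain of signal counts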
How it was run: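 Readout is SRB absorbance at 560 nm (0.1% stain, TCA-fixed parallel cultures) as a total-protein cytotoxicity measure. Cells: primary human umbilical vein endothelium plus peripheral blood mononuclear cells, 24 h after chemical exposure; DMSO served as baseline.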

[10] = read-out: Interleukin-1 alpha (IL1a), IL1A (gene 3552); experiment: BSK_LPS_IL1a: BioMAP Diversity Plus: LPS Assay for Interleukin-1 alpha (IL1a) Biomarker Activity (AID 2283080); details: primary human HUVEC with PBMC; actives raise or lower the signal
How it was run: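 ELISA read-out of IL-1 alpha from a human primary vascular co-culture (endothelium plus PBMC) under LPS, sampled 24 hours post-dosing. Activity was fitted in both directions relative to DMSO controls.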

[11] = read-out: Monocyte Chemoattractant Protein-1 (MCP1), CCL2 (gene 6347); experiment: BSK_LPS_MCP1: BioMAP Diversity Plus: LPS Assay for Monocyte Chemoattractant Protein-1 (MCP1) Biomarker Activity (AID 2283081); details: primary human HUVEC with PBMC; actives raise or lower the signal
How it was run: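 Human endothelial–PBMC co-cultures were dosed with chemical, then LPS-driven MCP-1 levels were quantified by ELISA at 24 h. Activity in either direction was fitted versus DMSO negative control.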

[12] = read-out: Macrophage colony-stimulating factor (MCSF), CSF1 (gene 1435); experiment: BSK_LPS_MCSF: BioMAP Diversity Plus: LPS Assay for Macrophage colony-stimulating factor (MCSF) Biomarker Activity (AID 2283083); details: primary human HUVEC with PBMC; actives raise or lower the signal
How it was run: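 ELISA readout of M-CSF after 24 h compound exposure in a human endothelial/PBMC co-culture. Activity, in either direction, is fitted relative to DMSO vehicle.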

[13] = read-out: Tissue Factor, F3 (gene 2152); experiment: BSK_LPS_TissueFactor: BioMAP Diversity Plus: LPS Assay for Tissue Factor Biomarker Activity (AID 2283084); details: primary human HUVEC with PBMC; actives raise or lower the signal
How it was run: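 ELISA signal for cell-surface Tissue Factor (CD142) was read 24 h after compound dosing of an LPS-stimulated human endothelial–PBMC primary co-culture. Gain or loss of signal was scored relative to DMSO.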

[14] = read-out: Tumor necrosis factor (Homo sapiens) (UniProt P01375); experiment: BSK_LPS_TNFa: BioMAP Diversity Plus: LPS Assay for Tumour Necrosis Factor alpha (TNFa) Biomarker Activity (AID 2283085); details: primary human HUVEC with PBMC; actives raise or lower the signal
How it was run: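 Primary human vascular co-culture of HUVEC and PBMC; TNFa ELISA 24 h after treatment, analysed as increase or decrease relative to DMSO control.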

[15] = read-out: Vascular cell adhesion molecule 1 (VCAM1), VCAM1 (gene 7412); experiment: BSK_LPS_VCAM1: BioMAP Diversity Plus: LPS Assay for Vascular cell adhesion molecule 1 (VCAM1) Biomarker Activity (AID 2283086); details: primary human HUVEC with PBMC; actives raise or lower the signal
How it was run: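 Primary human vascular co-culture (umbilical vein endothelium plus PBMC) stimulated with LPS received chemical; 24 h later VCAM-1 was read by ELISA. Overt cytotoxicity was assessed by sulforhodamine B staining of parallel cultures at the same time point.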

CD38, CD38 (gene 952) = experiment: BSK_SAg_CD38: BioMAP Diversity Plus: SAg Assay for CD38 Biomarker Activity (AID 2283087); details: primary human HUVEC with PBMC; actives raise or lower the signal
How it was run: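 Fluorescence ELISA of cell-surface CD38 served as the read-out, with either increase or decrease fitted against DMSO controls. Cells were a human umbilical vein endothelium plus PBMC co-culture under SEB/TSST-1 stimulation, measured 24 h after dosing.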

CD40, CD40 (gene 958) [16] = experiment: BSK_SAg_CD40: BioMAP Diversity Plus: SAg Assay for CD40 Biomarker Activity (AID 2283088); details: primary human HUVEC with PBMC; actives raise or lower the signal
How it was run: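 Compounds were dosed onto a human primary endothelial–PBMC co-culture, and after 24 h CD40 was quantified by ELISA using a fluorescence signal. Activity in either direction was fitted relative to DMSO.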

CD69, CD69 (gene 969) = experiment: BSK_SAg_CD69: BioMAP Diversity Plus: SAg Assay for CD69 Biomarker Activity (AID 2283089); details: primary human HUVEC with PBMC; actives raise or lower the signal
How it was run: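 HUVEC co-cultured with PBMC were dosed with chemical, and CD69 was measured by ELISA with fluorescence read-out 24 h later. Bidirectional curve fitting used DMSO as negative control and activity baseline.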

[17] = read-out: Monocyte Chemoattractant Protein-1 (MCP1), CCL2 (gene 6347); experiment: BSK_SAg_MCP1: BioMAP Diversity Plus: SAg Assay for Monocyte Chemoattractant Protein-1 (MCP1) Biomarker Activity (AID 2283090); details: primary human HUVEC with PBMC; actives raise or lower the signal
How it was run: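 MCP-1 levels in the endothelial–PBMC SAg co-culture were quantified by ELISA at 24 h post-dosing; both increases and decreases versus DMSO scored. Cytotoxicity monitored by SRB total protein in parallel cultures.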

[18] = BSK_LPS_PGE2: BioMAP Diversity Plus: LPS Assay for Prostaglandin E2 (PGE2) Biomarker Activity (AID 2283082); details: primary human HUVEC with PBMC; actives raise or lower the signal
How it was run: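 Endpoint derived from bidirectional curve fitting versus DMSO of ELISA-measured PGE2 in LPS-stimulated human primary vascular co-culture (HUVEC with PBMC) harvested at 24 h.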

Measured: AC50

Chain of Tumor necrosis factor (Homo sapiens) (P01375 whole entry, looked up): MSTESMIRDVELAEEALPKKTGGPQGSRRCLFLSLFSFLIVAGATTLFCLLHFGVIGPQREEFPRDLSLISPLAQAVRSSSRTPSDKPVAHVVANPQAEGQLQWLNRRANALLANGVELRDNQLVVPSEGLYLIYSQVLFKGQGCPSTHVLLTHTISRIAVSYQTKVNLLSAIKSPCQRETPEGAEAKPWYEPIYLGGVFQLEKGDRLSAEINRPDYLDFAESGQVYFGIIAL
Chain of E-selectin (Homo sapiens) (P16581 whole entry, looked up): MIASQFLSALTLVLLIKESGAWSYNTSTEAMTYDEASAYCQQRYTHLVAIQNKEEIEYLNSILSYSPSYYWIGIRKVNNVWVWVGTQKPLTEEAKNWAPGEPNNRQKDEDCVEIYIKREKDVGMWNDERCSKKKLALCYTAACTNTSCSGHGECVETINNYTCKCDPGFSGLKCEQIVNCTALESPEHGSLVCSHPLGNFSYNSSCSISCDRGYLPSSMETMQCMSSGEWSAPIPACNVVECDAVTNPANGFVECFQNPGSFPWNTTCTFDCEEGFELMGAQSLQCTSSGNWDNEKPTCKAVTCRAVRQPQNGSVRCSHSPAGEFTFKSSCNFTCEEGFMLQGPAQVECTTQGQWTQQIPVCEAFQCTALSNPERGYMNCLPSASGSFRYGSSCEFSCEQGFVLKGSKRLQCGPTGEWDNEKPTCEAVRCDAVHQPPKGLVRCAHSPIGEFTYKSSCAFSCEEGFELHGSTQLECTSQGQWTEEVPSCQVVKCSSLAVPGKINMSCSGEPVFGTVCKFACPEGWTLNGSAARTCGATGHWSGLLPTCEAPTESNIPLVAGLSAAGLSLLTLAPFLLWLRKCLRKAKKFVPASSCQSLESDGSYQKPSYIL

C[C@]12C=CC3=C4CCC(=O)C=C4CC[C@H]3[C@@H]1CC[C@@H]2O
inactive: [1] | [2] | [3] | [4] | [5] | [8] | [9] | [10] | [11] | [13] | [14] | CD69, CD69 (gene 969) | [17]
active: CD40, CD40 (gene 958) [6] 20 µM | [7] 4.37 µM | [12] 9.08 µM | [15] 10.3 µM | CD38, CD38 (gene 952) 4.63 µM | CD40, CD40 (gene 958) [16] 9.73 µM

CCC12COCN1COC2
inactive: [1] | [2] | [3] | [4] | [5] | CD40, CD40 (gene 958) [6] | [7] | [8] | [9] | [10] | [11] | [18] | [12] | [13] | [14] | [15] | CD38, CD38 (gene 952) | CD40, CD40 (gene 958) [16] | CD69, CD69 (gene 969) | [17]

Nc1ccc(Oc2ccc(N)cc2)cc1
inactive: [1] | [2] | [3] | [4] | [5] | CD40, CD40 (gene 958) [6] | [7] | [8] | [9] | [10] | [11] | [12] | [13] | [14] | [15] | CD38, CD38 (gene 952) | CD40, CD40 (gene 958) [16] | CD69, CD69 (gene 969) | [17]

CCCCOC(=O)c1ccccc1C(=O)OCc1ccccc1
active: [15] 10.7 µM
inactive: [1] | [2] | [3] | [4] | [5] | CD40, CD40 (gene 958) [6] | [7] | [8] | [9] | [10] | [11] | [12] | [13] | [14] | CD38, CD38 (gene 952) | CD40, CD40 (gene 958) [16] | CD69, CD69 (gene 969) | [17]

Clc1ccccc1Cl
inactive: [1] | [2] | [3] | [4] | [5] | CD40, CD40 (gene 958) [6] | [7] | [8] | [9] | [10] | [11] | [18] | [12] | [13] | [14] | [15] | CD40, CD40 (gene 958) [16] | CD69, CD69 (gene 969) | [17]

O=C(Oc1ccc(Br)cc1)N1CCN2CCC1CC2
inactive: [1] | [2] | [3] | [4] | [5] | CD40, CD40 (gene 958) [6] | [7] | [8] | [9] | [10] | [11] | [12] | [13] | [14] | [15] | CD38, CD38 (gene 952) | CD40, CD40 (gene 958) [16] | CD69, CD69 (gene 969) | [17]
